MITF TRPM1 HTS: activators of MITF-driven TRPM1 promoter reporter, primary screen, cell-based, SK-MEL-5, luciferase, single point; SK-MEL-5 TRPM1-promoter luciferase, 24 h; % of positive control, neutral wells = 0; activation, % at 12.5 µM; actives 0.75% (n = 300,000); AID 588334, 2011;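 active = mean activation of at least 80% with every replicate also reaching 80%; inconclusive = mean reaches 80% but some replicate falls short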;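 also: 0% = neutral control wells and 100% = parthenolide positive control wells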
Vif inh: HIV Vif self-association inhibitors, primary screen, imaging, HEK293T, single point | HEK293T cells, Vif self-association by quenched fluorescence, 24 h | inhibition, % at 7.49 µM | actives 0.35% (n = 340,000); in the data active = inhibition above about 50%, passing the limit was not always enough; inconclusive = no clear call, values can overlap the other calls; inactive = below about 31%
PfHsp90 set2: growth inhibition of PfHsp90-expressing yeast, primary screen, antimalarial PfHsp90 inhibitor project, S. cerevisiae, BacTiter-Glo luminescence, single point, set 2. BacTiter-Glo ATP, 48 h; yeast lacking PDR1 and PDR3 efflux regulators. inhibition, % at 9.4 µM. actives 0.32% (n = 310,000). AID 504621, 2011;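 active = every replicate shows inhibition above about 80%, whatever the replicate mean, limit read from the data; inconclusive = mean inhibition reaches the set limit but some replicate falls short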;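 also: 0% = DMSO neutral controls and 100% = 20 µM radicicol positive controls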
esBAF inh: Bmi1 luciferase reporter increase in mESCs, primary screen, esBAF inhibitor project, mouse ES cells, Bmi1 luciferase knock-in, single point. 24 h; 100% = twice the neutral-well signal. reporter increase, % at 12.5 µM. actives 2% (n = 350,000); in the data active = activation above about 40%; inconclusive = no clear call, values can overlap the other calls;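 also: 0% = median of the plate's neutral control wells and 100% = double that signal; a rise in the Bmi1 reporter signal indicates esBAF inhibition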
Glyco luc inh: increase of ERlucT glycosylation luciferase signal, primary screen, N-linked glycosylation inhibitor project, D54 ERlucT cells, luminescence, set 2. D54 ERlucT glycosylation luciferase reporter, 24 h; percent of 100 nM tunicamycin response. reporter increase, % at 12.5 µM. actives 0.23% (n = 360,000). AID 588692, 2011;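 active = mean luciferase reporter signal, scaled so untreated is 0 and the glycosylation-blocking control 100, at or above a set limit in every replicate; inconclusive = mean reaches the limit but not every replicate does; inactive = mean below the limit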;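 also: luciferase carries N-glycosylation sites so blocking glycosylation raises the light; 0% = median of neutral control wells and 100% = median of 100 nM tunicamycin wells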
Wnt act: Wnt/beta-catenin pathway activators, primary screen, cell-based, plate reader, single point; activation, % at 9.35 µM; actives 1.2% (n = 300,000); Wnt/beta-catenin reporter cell assay, activator; in the data active = activation above about 30%, passing the limit was not always enough; inconclusive = no clear call, values can overlap the other calls;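 also: 0% = neutral control wells and 100% = positive control wells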
The depositor's hits bear a star; i = inactive; ? = inconclusive; . = no result given. This is a sample that favours compounds with a hit; in the whole collection about 3% have one here.

SMILES	MITF TRPM1 HTS	Vif inh	PfHsp90 set2	esBAF inh	Glyco luc inh	Wnt act
CC(C)(C)c1nnc(NC(=O)CCC2CCCCC2)s1	.	1	.	23	-1	0
C=CCSc1n[nH]c(-c2ccc(OCCCC)cc2)n1	67	-5	.	48*	1	-2
COc1ccc(S(=O)(=O)N2CCOC23CCN(C(=O)c2ccc(Cl)cc2Cl)CC3)cc1	-11	-2	9	8	2	3
Fc1ccc(NCc2n[nH]c(=S)n2Cc2ccccc2)cc1	7	62*	1	6	0	-2
COc1ccc(-c2nnc3sc(CCN4C(=O)c5ccccc5C4=O)nn23)cc1	6	7	-23	0	5	.
CC(C)c1ccc(C(=O)NNC(=O)c2n[nH]c(=O)c3ccccc23)cc1	1	9	.	0	5	4
CC(C)(CO)NC(=O)CCCOc1ccc(Cl)cc1Cl	67	9	-21	48*	0	.
C[C@@H](O)C#Cc1ccc([C@@H]2[C@H](CO)N3CCCCN(CC4CC4)C[C@@H]23)cc1	.	.	.	-6	.	.
Cc1snc2sc(C(=O)c3ccc(Br)cc3)c(N)c12	88*	.	.	.	-4	.
COc1ccc(NC(=O)Cc2cccc3ccccc23)cc1	.	-8	6	2	1	1
N#Cc1ccccc1NC(=O)c1ccc(-c2ccccc2Cl)o1	?	-3	-14	50*	-1	-3
c1ccc(C2=Nn3c(nnc3-c3cc(-c4ccccc4)n[nH]3)SC2)cc1	48	18	-4	23	22	.
O=c1[nH]c2ccccc2n1C1=CCNCC1	4	0	-1	-3	-1	-2
CCN(CC)CCNc1ccc(C)c2sc3ccc(O)cc3c(=O)c12	.	-16	-2	.	54*	-8
COc1cc(OC)cc(C(=O)Nc2sc3c(c2C(N)=O)CCC3)c1	52	-4	-9	?	1	-3
CC(C)=CCc1c(O)cc2c(=O)c3ccc(O)cc3oc2c1O	.	-13	-22	59*	-3	-2
O=C1CC2(CCN(S(=O)(=O)c3ccccc3)CC2)Oc2ccccc21	6	-9	.	.	-5	1
Cc1c(C(=O)Nc2ccc3c(c2)OCCO3)sc2nc(-c3ccccc3)cn12	-36	-14	12	15	-2	26
COCCNC(=O)C(c1ccc(Cl)cc1)N(Cc1ccco1)C(=O)CCC(=O)Nc1ccccn1 (stereo not drawn)	-2	15	-6	-2	2	-3
O=C(Nc1nc2ccc(Cl)cc2s1)C1CCCO1 (stereo not drawn)	61	-8	-4	49*	-4	.
Cc1cc(N=Nc2ccccc2C(=O)O)c(C)c(C)c1O	-11	-2	100*	.	2	-1
COc1ccc2cc(-c3ccccc3)ncc2c1	40	-6	2	2	-10	32*
CCOC(=O)C1(Cc2ccccc2)CCN(Cc2csc(C(C)=O)c2)CC1	7	119*	-1	-6	-4	0
COc1ccccc1CNS(=O)(=O)c1cccc2nsnc12	10	.	12	.	.	3
Cc1ccc(SCCC(=O)N2CCC(C)CC2)cc1	.	-3	.	59*	-5	?
SMILES	MITF TRPM1 HTS	Vif inh	PfHsp90 set2	esBAF inh	Glyco luc inh	Wnt act
NC(=O)CC(NC(=O)Cc1ccc(Cl)cc1)c1ccc(NC2CCCCC2)c([N+](=O)[O-])c1 (stereo not drawn)	12	.	7	-1	45*	10
O=C(/C=C/c1ccccc1)Nc1cccnc1	.	-1	5	31	-1	39*
Cc1ccc(Cn2cc(/C=N/Nc3ccc([N+](=O)[O-])cn3)c3ccccc32)cc1	14	-8	13	45*	-15	-2
C[n+]1c(/C=C/c2ccc(O)cc2)ccc2ccccc21	30	12	4	62*	-4	24
CC(=O)c1c(C)[nH]c(C(=O)Nc2ccccc2Cl)c1C	-1	15	-11	36	7	7
COc1ccc([N+](=O)[O-])c(S(=O)(=O)c2ccccc2)n1	.	11	.	.	-19	-13
COc1ccc(Nc2ccnc(Nc3ccc(OC)cc3)n2)cc1	25	-8	-10	.	-9	48*
O=C(Nc1ccc(-c2nc3cccnc3s2)cc1)c1ccco1	.	2	29	-7	-13	20
O=C(Nc1cccc(NC(=O)c2cccs2)c1)c1ccc([N+](=O)[O-])o1	-97	.	-40	12	59*	12
COc1ccc(NC(=O)N(C)C[C@H]2OCc3cnnn3CCCC(=O)N([C@@H](C)CO)C[C@@H]2C)cc1	.	.	.	-1	.	.
COc1ccc(-c2noc(-c3cccs3)n2)cc1OC	.	-2	-48	53*	-4	60*
CC1CC(=O)Nc2ccccc2N1C(=O)Nc1ccc(F)cc1F (stereo not drawn)	-2	-4	-3	2	-1	-1
NC(N)=Nc1nc(C2COc3ccccc3O2)cs1 (stereo not drawn)	51	0	0	.	-13	53*
CCOC(=O)c1ccc(NC(=O)N2CCc3ccccc32)cc1	73	-9	-11	68*	0	40*
CCOc1ccc(C(=O)NC(Cc2ccccc2)C(=O)OC)cc1 (stereo not drawn)	50	30	-12	74*	1	.
COC(=O)c1sc2ccccc2c1NC(=O)c1coc2ccccc2c1=O	4	-2	10	.	3	-4
CC1(C(=O)NS(=O)(=O)c2cccc(F)c2)CCN1C(=O)CCc1ccc(Cl)cc1Cl (stereo not drawn)	.	18	.	-5	4	-1
Cc1occc1C(=O)N/N=C/C1=C(N2CCOCC2)C(=C/c2ccc(Cl)cc2Cl)/CC1	-4	133*	-1	.	1	-4
CCOC(=O)c1c(C)[nH]c(C(C)=NNC(=O)c2cccs2)c1C	.	-5	-18	77*	0	61*
CCN1CCN(CCC(=O)Nc2cccc(OC)c2)CC1	-18	-1	-17	.	0	-5
CCN1/C(=C/c2ccc3cc(C)cc(C)c3[n+]2CC)Sc2cc(C)ccc21	-81	i	102*	-55	11	-19
COc1ccc(OC)c(-c2csc(N(C)C(=O)c3ccco3)n2)c1	6	-3	-9	6	4	-2

Source: PubChem (Broad Institute)
